ChEMBL document CHEMBL3988442, “University of Dundee, Small-Polar-MMV Screening Library” (2021)

The compounds below were run against AMP-activated protein kinase, AMPK (Homo sapiens) (UniProt P54646+O43741+P54619+Q9UGJ0+Q9Y478+Q13131+Q9UGI9) (assay: AMP-dependent Kinase enzyme assay. An in vitro enzyme assay that detects ADP turnover that is directly proportional to AMPK activity. This uses naive AMPK that is activated during the assay with MK-8722). Conditions: 30 µM.
Assay type: functional
Set-up: scale not given: direction of the effect not stated beside the values

SMILES | Percent Effect
NC(=O)C(NC1CCN(CC2CCCCC2)CC1)c1ccccc1 (centres undefined) | 0.144%
Cc1cc(NC(=O)C2CCN(c3nnc(C)c(C)c3C#N)CC2)no1 | -48.4%
CC(=O)Nc1ccc(CNC(=O)CNCc2sc(C)nc2C)cc1 | 3.71%
Cc1cc(C)c(-n2cccn2)c(CN2CCOCC(CN(C)C)C2)c1 (centres undefined) | -0.542%
CC(C)N(Cc1ccc(C(=O)O)o1)C(C)C | 2.21%
Cc1noc(C)c1C(=O)N(C)C(C)c1ccncc1 (centres undefined) | -0.736%
Cc1cc(NC(=O)N2CCC[C@@H]2CO)nn1-c1ccccc1Cl | 3.2%
CCC(CO)NC(=O)c1cc(COc2ccc(OC)cc2Cl)[nH]n1 (centres undefined) | -8.13%
CCn1nc(C)c(NC(=O)CN(C)C(C)c2ccon2)c1C (centres undefined) | -1.21%
CCCc1nc(C(=O)NC(COC)c2ccnn2C)cs1 (centres undefined) | -0.17%
Cc1ccc(CN(C(=O)NCC2CCS(=O)(=O)C2)C2CC2)o1 (centres undefined) | -7.42%
CC(CN1CCOC1=O)NC(=O)c1cccc(Cl)c1Cl (centres undefined) | 10%
O=C(NCCn1ccnc1-c1cc2n(n1)CCNC2)c1ccncc1 | 1.13%
CCc1nnc2n1CCN(C(=O)C(C)Oc1cccc(C#N)c1)C2 (centres undefined) | 5.56%
O=C(Cn1ccc2ncccc2c1=O)N1CCSCC1 | -4.34%
COCc1nc(C2CC2)nn1-c1cc(Cl)ccc1OC | -8.6%
NC(=O)C1CCN(CCCNC(=O)Nc2nccs2)CC1 | 5.68%
Cc1ccccc1S(=O)(=O)Cc1nsc(N(C)C)n1 | -0.34%
CC(=O)N1CCC(NC(=O)CN2CCCc3c(C)ccc(F)c32)CC1 | 5.92%
